According to PubChem BioAssay (NCATS):
Inconclusive results are not listed. Unless noted, the call rests on the fitted dose curve; in most records, active means well fitted curve in either direction with a large enough effect (not every such curve was filed as active); inconclusive means small, poorly fitted or top-dose-only effect, or another doubt; inactive means flat fitted curve, though single readings scatter.

Tests used:
[1] = AP1 Signaling Pathway (AID 357); settings: ME-180 AP-1-bla reporter, EGF-induced, beta-lactamase ratio, 5 h; at 17.2 µM (top of the series) unless noted; further: on the % scale 0 is the no-effect control and ±100 the full control effect
How it was run: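 ME-180 cells with beta-lactamase reporter under AP-1 response element, stimulated with EC50 EGF; compounds tested in titration series, 5 h at 37 °C. CCF4 substrate added 2.5 h at room temperature; 460/530 nm emission ratio gave %activity and AC50.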

[2] = Stat Signaling Pathway (AID 446); settings: ME-180 SIE beta-lactamase reporter, IL-6 stimulated, 5 h; at 17.2 µM (top of the series) unless noted;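 further: ME-180 cervical cancer cells given 40 pM IL-6 alongside compound; SIE-controlled beta-lactamase reporter measured as 460/530 nm FRET emission ratio; on the % scale 0 is the no-effect control and ±100 the full control effect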
How it was run: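 ME-180 SIE-bla cells; overnight plating; cpd + IL-6 40 pM, 5 h, 37 C; LiveBLAzer 2.5 h RT; 460/530 nm emission ratio. Normalized to 300 pM IL-6 and 125 nM JAK inhibitor controls.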

[3] = target: Glucocorticoid receptor (Homo sapiens) (UniProt P04150); test: GR-GFP Redistribution (AID 450;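 active means compounds whose dose series gives a full or clear partial fitted curve of increased nuclear translocation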; further: potency means the concentration at half of the fitted maximal effect)
Glucocorticoid receptor (Homo sapiens), sequence (P04150 whole entry, looked up): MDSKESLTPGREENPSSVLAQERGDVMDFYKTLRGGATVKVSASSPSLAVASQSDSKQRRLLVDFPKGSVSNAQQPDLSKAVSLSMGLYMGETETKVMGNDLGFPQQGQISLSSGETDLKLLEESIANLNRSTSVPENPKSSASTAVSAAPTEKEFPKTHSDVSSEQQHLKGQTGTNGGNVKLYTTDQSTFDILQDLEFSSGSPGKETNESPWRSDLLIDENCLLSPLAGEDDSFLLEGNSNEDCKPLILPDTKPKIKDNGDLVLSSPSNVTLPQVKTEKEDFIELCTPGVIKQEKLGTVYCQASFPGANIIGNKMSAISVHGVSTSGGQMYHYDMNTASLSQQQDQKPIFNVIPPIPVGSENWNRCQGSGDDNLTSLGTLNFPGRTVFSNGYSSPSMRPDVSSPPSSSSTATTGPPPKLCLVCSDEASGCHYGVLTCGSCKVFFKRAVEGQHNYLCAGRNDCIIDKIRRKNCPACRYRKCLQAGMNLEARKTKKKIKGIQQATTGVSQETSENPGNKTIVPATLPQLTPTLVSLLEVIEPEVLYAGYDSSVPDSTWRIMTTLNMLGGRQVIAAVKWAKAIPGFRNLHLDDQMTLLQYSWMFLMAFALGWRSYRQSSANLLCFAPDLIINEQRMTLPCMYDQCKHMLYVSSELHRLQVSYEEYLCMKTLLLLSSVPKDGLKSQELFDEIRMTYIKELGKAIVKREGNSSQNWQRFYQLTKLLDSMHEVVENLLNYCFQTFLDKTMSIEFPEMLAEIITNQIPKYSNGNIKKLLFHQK

Fc1ccccc1-c1nc(NCCCN2CCOCC2)c2ccccc2n1
inactive: activity change, negative = inhibition [1] 0.19% | activity, negative = inhibition [2] -7.69% | Potency [3] > 20.6 µM

Nc1nc2n(n1)C(c1cccs1)CC(c1ccc(F)cc1)N2 (centres undefined)
inactive: activity change, negative = inhibition [1] 5.72% | activity, negative = inhibition [2] 1.08% | Potency [3] > 20.6 µM

CC(C)c1nc(NCCN2CCOCC2)c(C#N)c2c1COC(C)(C)C2
inactive: activity change, negative = inhibition [1] -27% | activity, negative = inhibition [2] -1.06% | Potency [3] > 20.6 µM

COCCCNC(=O)c1c(N)n(/N=C/c2cccs2)c2nc3ccccc3nc12
inactive: activity change, negative = inhibition [1] 24.9% | activity, negative = inhibition [2] 21.4% | Potency [3] > 20.6 µM

COc1ccccc1C1/C(=C(/O)c2ccc(C)cc2)C(=O)C(=O)N1CCN1CCOCC1 (centres undefined)
inactive: activity change, negative = inhibition [1] -9.75% | activity, negative = inhibition [2] 1.99% | Potency [3] > 20.6 µM

COc1ccc(S(=O)(=O)N2CCC(N3CCCCC3)CC2)cc1
inactive: activity change, negative = inhibition [1] 7.98% | activity, negative = inhibition [2] 6.94% | Potency [3] > 20.6 µM

CCCCCc1ccc(-c2ccc(=O)[nH]n2)cc1
inactive: activity change, negative = inhibition [1] 7.59% | activity, negative = inhibition [2] 13.6% | Potency [3] > 20.6 µM

CC(C)Sc1nc(N2CCCC2)c2c(c1C#N)CC(C)(C)OC2
inactive: activity change, negative = inhibition [1] -10.5% | activity, negative = inhibition [2] -9.04% | Potency [3] > 20.6 µM

CCOC(=O)c1nc(N)c(C(=O)OCC)[nH]1
inactive: activity change, negative = inhibition [1] 8.92% | activity, negative = inhibition [2] 6.9% | Potency [3] > 20.6 µM

CCO/C(C)=N/n1c2nc3ccccc3nc2c2c(=O)n(Cc3ccccc3Cl)c(C)nc21
inactive: activity change, negative = inhibition [1] -30% | activity, negative = inhibition [2] -8.13% | Potency [3] > 20.6 µM

CCCOc1cc(CN2CCCCC2)cc(C(C)=O)c1
inactive: activity change, negative = inhibition [1] 27.9% | activity, negative = inhibition [2] 7.32% | Potency [3] > 20.6 µM

C=C1c2cc(OC)ccc2NC(=O)N1CC
inactive: activity change, negative = inhibition [1] 13.3% | activity, negative = inhibition [2] 1.02% | Potency [3] > 20.6 µM

Cc1nc2c(c(=O)n1CC1CCCO1)c1nc3ccccc3nc1n2Cc1ccc2c(c1)OCO2 (centres undefined)
inactive: activity change, negative = inhibition [1] 1.65% | activity, negative = inhibition [2] -13.4% | Potency [3] > 20.6 µM

CCOc1cccc(-c2nnc3sc(-c4cc(OC)c(OC)c(OC)c4)nn23)c1
inactive: activity change, negative = inhibition [1] 3.58% | activity, negative = inhibition [2] -10.4% | Potency [3] > 20.6 µM

COc1ccc(CCn2c(=N)c(C(=O)NCc3ccco3)cc3c(=O)n4ccccc4nc32)cc1OC
inactive: activity change, negative = inhibition [1] -14.6% | activity, negative = inhibition [2] -2.08% | Potency [3] > 20.6 µM

O=S(=O)(c1ccc(Cl)cc1)N1CCC(N2CCCCCC2)CC1
inactive: activity change, negative = inhibition [1] 9.12% | activity, negative = inhibition [2] 3.47% | Potency [3] > 20.6 µM

CSC1=Nc2sc3c(c2C2=NCCN12)CC(C)(C)OC3
inactive: activity change, negative = inhibition [1] 26% | activity, negative = inhibition [2] 14.3% | Potency [3] > 20.6 µM

C=CCNc1nnc(SC2CC(=O)N(c3ccc(OC)cc3)C2=O)s1 (centres undefined)
inactive: activity change, negative = inhibition [1] -11.6% | activity, negative = inhibition [2] -1.82% | Potency [3] > 20.6 µM

CCCSc1nc(N2CCOCC2)c2c(c1C#N)CCCC2
inactive: activity change, negative = inhibition [1] 20.8% | activity, negative = inhibition [2] -3.09% | Potency [3] > 20.6 µM

COCc1[nH]nc2c1C(c1ccc(OC)cc1)C(C#N)=C(N)O2 (centres undefined)
inactive: activity change, negative = inhibition [1] 2.89% | activity, negative = inhibition [2] -11.4% | Potency [3] > 20.6 µM

O=C1C=C(N2CCN(C3=CC(=O)CCC3)CC2)CCC1
inactive: activity change, negative = inhibition [1] 20.4% | activity, negative = inhibition [2] 13.1% | Potency [3] > 20.6 µM

CCCCNC(=O)N(C)c1nncnc1C(=O)NC
inactive: activity change, negative = inhibition [1] 16.6% | activity, negative = inhibition [2] 11.5% | Potency [3] > 20.6 µM

CC(=O)Nc1ccc(-c2cc3ccccc3o2)cc1
inactive: activity change, negative = inhibition [1] -10.3% | activity, negative = inhibition [2] -0.606% | Potency [3] > 20.6 µM

CCOC(=O)c1[nH]c2ccc(F)cc2c1N=C(C)N(CC)CC
inactive: activity change, negative = inhibition [1] 4.09% | activity, negative = inhibition [2] 5.12% | Potency [3] > 20.6 µM

CCOC(=O)/C=c1\s/c(=C(\C#N)C(=O)OCC)n(-c2ccccc2)c1=O
inactive: activity change, negative = inhibition [1] 2.08% | activity, negative = inhibition [2] -22.2% | Potency [3] > 20.6 µM

O=c1[nH]c(=O)n(Cc2ccco2)c2c1C(C(F)(F)F)(C(F)(F)F)N=C(c1ccco1)N2
inactive: activity change, negative = inhibition [1] 3.52% | activity, negative = inhibition [2] -26.4% | Potency [3] > 20.6 µM

CCCCCCOC(=O)CCn1[nH]c(=O)c2ccccc2c1=O
inactive: activity change, negative = inhibition [1] 13% | activity, negative = inhibition [2] -5.61% | Potency [3] > 20.6 µM

CC(C)OC(=O)C(C#N)c1nc2ccccc2nc1N1CCN(Cc2ccc3c(c2)OCO3)CC1 (centres undefined)
inactive: activity change, negative = inhibition [1] -10.5% | activity, negative = inhibition [2] -12.7% | Potency [3] > 20.6 µM

COC(=O)c1c(NC(=O)c2nn(C)cc2Cl)sc2c1CCCC2
inactive: activity change, negative = inhibition [1] -24.3% | activity, negative = inhibition [2] -10.7% | Potency [3] > 20.6 µM

CN1CCN(CC(=O)Nc2nc(-c3ccccc3)cs2)CC1
inactive: activity change, negative = inhibition [1] 9.16% | activity, negative = inhibition [2] -4.84% | Potency [3] > 20.6 µM

Cc1c(CCC#N)c(N2CCN(C3CCCCC3)CC2)n2c(nc3ccccc32)c1C#N
inactive: activity change, negative = inhibition [1] -16.9% | activity, negative = inhibition [2] 9.87% | Potency [3] > 20.6 µM

CC1(C)CC(=O)C(C=NCCN2CCN(CCc3ccccc3)CC2)=C(O)C1
inactive: activity change, negative = inhibition [1] 2.91% | activity, negative = inhibition [2] -3.07% | Potency [3] > 20.6 µM

CC(=N\O)/C(CN(C)C)=N/O
inactive: activity change, negative = inhibition [1] -9.85% | activity, negative = inhibition [2] 12% | Potency [3] > 20.6 µM

Cc1cc(Nc2ccc3ccccc3c2)n2ncnc2n1
inactive: activity change, negative = inhibition [1] 16.7% | activity, negative = inhibition [2] -6.76% | Potency [3] > 20.6 µM

O=C(O)CCCCCCC1C(=O)NC(=O)N1CCC(O)C1CCCCC1 (centres undefined)
inactive: activity change, negative = inhibition [1] -4.54% | activity, negative = inhibition [2] 14.6% | Potency [3] > 20.6 µM

Cc1ccc2cc(CN(C(=O)c3ccco3)c3ccccc3C)c(=O)[nH]c2c1
inactive: activity change, negative = inhibition [1] -25.5% | activity, negative = inhibition [2] -12.8% | Potency [3] > 20.6 µM

O=C(CSc1nc2ccccc2c(=O)n1CC1CCCCC1)N1CCOCC1
inactive: activity change, negative = inhibition [1] -23.4% | activity, negative = inhibition [2] -21.6% | Potency [3] > 20.6 µM

COc1cccc(C(=O)OC2CCCN(C)C2)c1 (centres undefined)
inactive: activity change, negative = inhibition [1] -4.26% | activity, negative = inhibition [2] 4.49% | Potency [3] > 20.6 µM

CCn1c(SCC(=O)N2CCOCC2)nc2sc3c(c2c1=O)CCCC3
inactive: activity change, negative = inhibition [1] -8.7% | activity, negative = inhibition [2] -6.44% | Potency [3] > 20.6 µM

CCOc1ccccc1N1CCN(c2nc3ccccc3nc2C(C#N)C(=O)OC(C)C)CC1 (centres undefined)
inactive: activity change, negative = inhibition [1] 16.5% | activity, negative = inhibition [2] -13.8% | Potency [3] > 20.6 µM

CSc1nc2[nH]c3c(c2c2nncn12)CC(C)(C)OC3
inactive: activity change, negative = inhibition [1] -4.3% | activity, negative = inhibition [2] 7.21% | Potency [3] > 20.6 µM

Cc1cccc(C)c1OCC(O)CNS(=O)(=O)c1ccccc1C(=O)N1CCCCC1 (centres undefined)
inactive: activity change, negative = inhibition [1] -10.2% | activity, negative = inhibition [2] -0.145% | Potency [3] > 20.6 µM

CC1CN(C2CCN(C(=O)c3ccccc3Cl)CC2)CC(C)O1 (centres undefined)
inactive: activity change, negative = inhibition [1] 6.4% | activity, negative = inhibition [2] 1.52% | Potency [3] > 20.6 µM

Cc1ccc(S(=O)(=O)/C(C#N)=C/c2c(N3CCN(C)CC3)nc3c(C)cccn3c2=O)cc1
inactive: activity change, negative = inhibition [1] 9.07% | activity, negative = inhibition [2] -7.22% | Potency [3] > 20.6 µM

Cc1ccc2nc(NCc3ccccc3)[nH]c2c1
inactive: activity change, negative = inhibition [1] 1.71% | activity, negative = inhibition [2] -9.23% | Potency [3] > 20.6 µM

CC1(C)Cc2c(sc(NC(=O)c3ccc(Br)o3)c2C#N)CO1
inactive: activity change, negative = inhibition [1] -3.32% | activity, negative = inhibition [2] -9.34% | Potency [3] > 20.6 µM

Cc1c(O)c(CN2CCCCC2)cc2c3c(c(=O)oc12)CCC3
inactive: activity change, negative = inhibition [1] 6.76% | activity, negative = inhibition [2] -1.68% | Potency [3] > 20.6 µM

Cc1ccc2[nH]c3c(c2c1)CN(C(=O)CN1CCCc2ccccc21)CC3
inactive: activity change, negative = inhibition [1] -22.5% | activity, negative = inhibition [2] -11.3% | Potency [3] > 20.6 µM

Cc1cccc(OCCN2CSC(=S)N(C)C2)c1
inactive: activity change, negative = inhibition [1] -16.7% | activity, negative = inhibition [2] -7.42% | Potency [3] > 20.6 µM

Cc1nnc(NCc2n[nH]c(=O)c3ccccc23)c2ccccc12
inactive: activity change, negative = inhibition [1] 29.7% | activity, negative = inhibition [2] 25.1% | Potency [3] > 20.6 µM

COc1cccc(C2=CC(c3ccc(N(C)C)cc3)n3nnnc3N2)c1 (centres undefined)
inactive: activity change, negative = inhibition [1] -12.2% | activity, negative = inhibition [2] 14.4% | Potency [3] > 20.6 µM

C(=N\n1cnnc1)/c1ccccn1
inactive: activity change, negative = inhibition [1] 1.5% | activity, negative = inhibition [2] 7.02% | Potency [3] > 20.6 µM

CC(NC(=O)OC(C)(C)C)C(=O)Oc1ccc2ccc(=O)oc2c1 (centres undefined)
inactive: activity change, negative = inhibition [1] 24.1% | activity, negative = inhibition [2] 10.7% | Potency [3] > 20.6 µM

CC1CN(C2CCN(C(=O)c3ccccc3)CC2)CC(C)O1 (centres undefined)
inactive: activity change, negative = inhibition [1] -5.21% | activity, negative = inhibition [2] 3.62% | Potency [3] > 20.6 µM

Cc1cccc(OCC(=O)N2CCC(N3CCCCCC3)CC2)c1
inactive: activity change, negative = inhibition [1] 4.73% | activity, negative = inhibition [2] 5.82% | Potency [3] > 20.6 µM

Cn1c(Cl)cnc1C1CC(=O)c2cc(Cl)ccc2O1 (centres undefined)
inactive: activity change, negative = inhibition [1] 14.1% | activity, negative = inhibition [2] 0.321% | Potency [3] > 20.6 µM

CCCCCCn1c(SCCN2CCOCC2)nc2c1c(=O)[nH]c(=O)n2C
inactive: activity change, negative = inhibition [1] -17.8% | activity, negative = inhibition [2] -0.329% | Potency [3] > 20.6 µM

Cc1ccc2c(c1)[C@@H]1CN(C)CC[C@@H]1N2S(=O)(=O)c1ccc(F)cc1
inactive: activity change, negative = inhibition [1] 12.8% | activity, negative = inhibition [2] 5.84% | Potency [3] > 20.6 µM
